High-throughput results: PubChem BioAssay, National Center for Advancing Translational Sciences (NCATS)
An excerpt weighted towards active compounds, which were near 1.2% of everything screened.
GCN5L2 inh: inhibitors of human GCN5L2 histone acetyltransferase; GCN5L2 HAT assay, ThioGlo1 CoA-SH fluorescence; Potency, µM (top dose mostly 58.9 µM), for the others: top-dose activity change, negative = inhibition, usual class: inhibitors; actives 0.21% (n = 390,000); AID 504327; further: on the % scale 0 is the no-effect control and ±100 the full control effect
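Enzyme at 20nM final was mixed with library compounds for 15 min at room temperature. Peptide H3(1-25) at 75uM, acetyl-CoA at 70uM and ThioGlo1 at 50uM were then added. Plates were read immediately and after 20 min (Ex340nm/Em540nm).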
RGS12 GoLoco inh: RGS12 GoLoco-Gai1 interaction inhibition; P63096; Gai1:RGS12 GoLoco peptide FP, rhodamine, 10 min; Potency, µM (highest dose often 61.6 µM), without a hit: top-dose activity, negative = inhibition, usual class: inhibitors; actives 0.44% (n = 230,000); AID 880; active means well fitted inhibition curve with a large enough effect, not every such curve was filed as active; inactive means no such curve, though single readings can be large or run the other way; further: on the % scale 0 is the no-effect control and ±100 the full control effect; nearly all actives have a fitted effect of over 30% in size
Target sequence (P63096 whole entry, looked up): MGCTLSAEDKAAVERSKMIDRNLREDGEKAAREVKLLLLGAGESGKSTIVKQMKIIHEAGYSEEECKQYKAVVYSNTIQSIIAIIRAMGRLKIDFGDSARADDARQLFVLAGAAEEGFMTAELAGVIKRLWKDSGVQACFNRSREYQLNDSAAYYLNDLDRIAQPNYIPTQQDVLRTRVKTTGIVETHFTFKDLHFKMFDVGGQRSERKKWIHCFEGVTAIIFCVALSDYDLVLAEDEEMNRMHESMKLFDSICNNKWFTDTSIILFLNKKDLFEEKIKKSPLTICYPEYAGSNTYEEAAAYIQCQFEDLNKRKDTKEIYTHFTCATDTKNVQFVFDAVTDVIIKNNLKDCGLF
TRb-SRC2 inh: disrupts binding of human TR beta to SRC2. P10828. TRbeta-SRC2 peptide binding, fluorescence polarization; receptor liganded with 1 µM T3. Potency, µM (titrated, usually from 106 µM), inactives show at the highest dose activity change, negative = inhibition, most hits filed as inhibitors. actives 0.065% (n = 280,000). AID 1469;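 further: plate controls were bound peptide for no effect and peptide without receptor for full effect; nearly all actives have a fitted effect of over 50% in size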
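Decrease in fluorescence polarization of 20 nM Texas Red SRC2 coactivator peptide flagged inhibition of its binding to 0.6 uM TRb LBD; 1 uM T3 included, incubation 5 hr, ex 555/em 632 nm.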
VDR inhibitor: vitamin D3 receptor (human) inhibition | VDR-SRC2-3 peptide fluorescence polarization, 2 h | Potency, µM, for inactives: max response, negative = inhibition, actives largely listed as inhibitors | actives 0.93% (n = 400,000); further: on the % scale 0 is the no-effect control and ±100 the full control effect
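Measured by FP: displacement of SRC2-3 coactivator peptide from VDR by library compounds, following a two-hour ambient incubation.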
TR SRC2 fluor cs: alters Texas Red total fluorescence, flagging assay interference; Potency, µM (highest dose often 106 µM), inactives show at the top dose fluorescence change, negative = quenching; actives 0.29% (n = 280,000); TRb/SRC2 Texas Red total fluorescence interference; active means well fitted curve in either direction with a large enough effect; inconclusive means small, poorly fitted or top-dose-only effect; further: on the % scale 0 is the no-effect control and ±100 the full control effect
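Human TRb ligand-binding domain at 0.6 uM with 20 nM Texas Red SRC2 peptide in Tris buffer containing 1 uM T3 and 5% DMSO, incubated with compound 5 h at ambient temperature. Total fluorescence (555/632 nm) calculated as parallel + 2 × perpendicular.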
VDR inh confirm: inhibits human vitamin D receptor, primary hit validation | shares compounds with VDR inhibitor | VDR-coactivator inhibition assay, qHTS confirmation | Potency, µM, actives largely listed as inhibitors | actives 89% (n = 840) | AID 602199
VDR FP fluor: blocks human VDR-coactivator binding in fluorescein assay; actives 48% (n = 840); VDR-coactivator binding, fluorescein fluorescence polarization; AID 602200; shares compounds with VDR inhibitor; Potency, µM (top dose mostly 57.1 µM), without a hit: at the highest dose activity change, negative = inhibition, most hits filed as inhibitors
VDR bla reporter: VDR (human) inhibition, cell-based beta-lactamase validation; actives 23% (n = 840); shares compounds with VDR inhibitor; AID 602202; Potency, µM (highest dose often 46.1 µM), without a hit: at the top dose activity change, negative = inhibition, hits mostly inhibitors; VDR beta-lactamase reporter cells, FRET ratio; cells co-treated with VDR agonist LG190178; further: on the % scale 0 is the no-effect control and ±100 the full control effect
VDR cytotox: counter-screen for vitamin D receptor inhibitors: cytotoxicity; shares compounds with VDR inhibitor; cytotoxicity counter-screen, cell viability, qHTS; Potency, µM (doses to about 48.3 µM), for the others: at the highest dose activity change, negative = cytotoxicity, most hits filed as cytotoxic; actives 18% (n = 840); AID 602204;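 further: plate controls were DMSO for no effect and high-concentration cycloheximide for full effect; nearly all actives have a fitted effect of over 75% in size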
* hit, by the source's call. Unless noted, the call rests on the fitted dose curve; in most records, active means well fitted curve in the direction sought with a large enough effect; inconclusive means small, poorly fitted or top-dose-only effect, or another doubt; inactive means no such curve, though single readings can be large; an effect the other way counts as inactive or inconclusive. Potency means the concentration at half of the fitted maximal effect.

Results for CCC[N+]1(CC#CC(O)(c2ccccc2)C2CCCCC2)CCCCC1 (configuration not stated) ?
GCN5L2 inh: -1%; RGS12 GoLoco inh: -20%; TRb-SRC2 inh: -10%; VDR inhibitor: -17%; TR SRC2 fluor cs: -5%

What do the screens show for `COc1cc2nc(N3CCCN(C)CC3)nc(NC3CCN(Cc4ccccc4)CC3)c2cc1OC`?
GCN5L2 inh: inconclusive; VDR inhibitor: -8%

Results for Cc1nc2ccc(N=NN(C)C)cc2[nH]1 ?
GCN5L2 inh: inconclusive; RGS12 GoLoco inh: -3%; TRb-SRC2 inh: 8%; VDR inhibitor: 50µM*; TR SRC2 fluor cs: -5%; VDR inh confirm: 21*; VDR FP fluor: inconclusive; VDR bla reporter: 7%; VDR cytotox: inconclusive

Results for Nc1cc(S(=O)(=O)N2CCOCC2)ccc1N1CCCCC1 ?
GCN5L2 inh: inconclusive; VDR inhibitor: 25µM*; VDR inh confirm: 6*; VDR FP fluor: inconclusive; VDR bla reporter: 30%; VDR cytotox: 6%

Results for CCOc1ccc(/C=C/[N+](=O)[O-])c2ccccc12 ?
GCN5L2 inh: inconclusive; RGS12 GoLoco inh: -9%; TRb-SRC2 inh: -5%; VDR inhibitor: 20µM*; TR SRC2 fluor cs: 1%; VDR inh confirm: 6.7*; VDR FP fluor: inconclusive; VDR bla reporter: inconclusive; VDR cytotox: inconclusive

How did Cc1ccc(Oc2c(C(N)=O)cc([N+](=O)[O-])cc2[N+](=O)[O-])cc1 do in these assays?
GCN5L2 inh: -3%; RGS12 GoLoco inh: -15%; TRb-SRC2 inh: 1%; VDR inhibitor: 28µM*; TR SRC2 fluor cs: -3%; VDR inh confirm: 11*; VDR FP fluor: 13µM*; VDR bla reporter: inconclusive; VDR cytotox: 5.6µM*
